Article PMC11574364

Key:
Experiment in all cases: protein domain microarray probed with biotinylated miRNA; Domain array: 20 mM Tris-HCl pH 7.4, 200 mM KCl, 0.2 mM EDTA, 0.05% NP40, 2 ug/ul heparin, overnight 4 C. ORF array: PBS pH 7.0 with RNase inhibitor, 100 ng RNA; high values mean tight binding
Conditions in all cases: ssRNA
CELF2(1-2) = CELF2(1-2) (Homo sapiens, UniProt O95319)
CELF4(1-2) = CELF4(1-2) (Homo sapiens, UniProt Q9BZC1)
BOLL = molecular target: T1, BOLL (Homo sapiens, UniProt Q8N9W6)
T1 sequence: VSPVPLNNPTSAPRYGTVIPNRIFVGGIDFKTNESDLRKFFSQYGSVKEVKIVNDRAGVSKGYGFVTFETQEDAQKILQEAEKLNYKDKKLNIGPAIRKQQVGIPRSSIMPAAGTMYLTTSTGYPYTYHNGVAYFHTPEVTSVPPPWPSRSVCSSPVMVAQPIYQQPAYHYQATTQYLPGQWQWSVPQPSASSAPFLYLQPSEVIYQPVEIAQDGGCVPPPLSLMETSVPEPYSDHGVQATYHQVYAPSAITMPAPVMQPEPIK

CELF1(1-2) = CELF1(1-2) (Homo sapiens, UniProt Q92879)
Sequence of CELF1(1-2) (Q92879 1-210): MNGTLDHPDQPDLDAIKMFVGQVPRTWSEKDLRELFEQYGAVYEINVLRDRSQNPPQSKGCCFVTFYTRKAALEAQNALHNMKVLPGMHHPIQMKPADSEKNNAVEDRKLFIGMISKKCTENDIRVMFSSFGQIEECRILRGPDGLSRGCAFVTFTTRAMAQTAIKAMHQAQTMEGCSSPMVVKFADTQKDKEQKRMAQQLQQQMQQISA

CELF2(3) = CELF2(3) (Homo sapiens, UniProt O95319)
Sequence of CELF2(3) (O95319 396-508): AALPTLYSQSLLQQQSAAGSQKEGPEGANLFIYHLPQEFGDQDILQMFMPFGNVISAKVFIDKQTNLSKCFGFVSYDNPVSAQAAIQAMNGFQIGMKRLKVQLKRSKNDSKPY

CELF1(3) = CELF1(3) (Homo sapiens, UniProt Q92879)
Sequence of CELF1(3) (Q92879 370-486): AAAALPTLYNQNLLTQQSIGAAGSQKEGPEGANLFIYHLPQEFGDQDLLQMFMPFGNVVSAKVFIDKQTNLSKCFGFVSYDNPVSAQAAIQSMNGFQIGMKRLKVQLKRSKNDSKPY

A2BP1 = molecular target: T2, A2BP1 (Homo sapiens, UniProt Q9NWB1)
T2 sequence: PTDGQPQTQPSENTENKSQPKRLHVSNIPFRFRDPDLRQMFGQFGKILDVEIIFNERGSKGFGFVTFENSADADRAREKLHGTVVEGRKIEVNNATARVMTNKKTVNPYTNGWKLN

G3BP-2 = molecular target: T3, G3BP-2 (Homo sapiens, UniProt Q9UN86)
T3 sequence: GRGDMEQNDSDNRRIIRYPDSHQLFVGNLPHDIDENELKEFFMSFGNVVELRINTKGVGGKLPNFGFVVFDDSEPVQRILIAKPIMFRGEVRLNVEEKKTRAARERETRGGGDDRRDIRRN

hnRNP-A2/B1 = hnRNP-A2/B1 (Homo sapiens, UniProt P22626)
Sequence of hnRNP-A2/B1 (P22626 1-210): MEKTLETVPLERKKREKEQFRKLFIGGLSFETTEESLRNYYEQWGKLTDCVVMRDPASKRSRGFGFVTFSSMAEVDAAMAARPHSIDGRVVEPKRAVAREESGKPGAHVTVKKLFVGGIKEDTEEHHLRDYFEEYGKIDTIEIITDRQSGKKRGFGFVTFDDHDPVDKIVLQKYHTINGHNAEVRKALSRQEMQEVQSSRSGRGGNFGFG

DAZAP1 = molecular target: T4, DAZAP1 (Homo sapiens, UniProt Q96EP5)
T4 sequence: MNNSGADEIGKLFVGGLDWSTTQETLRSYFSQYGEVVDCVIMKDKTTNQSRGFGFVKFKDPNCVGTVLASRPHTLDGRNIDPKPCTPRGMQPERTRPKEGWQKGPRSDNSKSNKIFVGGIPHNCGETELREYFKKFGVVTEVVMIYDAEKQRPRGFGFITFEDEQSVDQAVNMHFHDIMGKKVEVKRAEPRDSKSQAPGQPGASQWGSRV

ELAVL2 = ELAVL2 (Homo sapiens, UniProt Q12926)
Sequence of ELAVL2 (Q12926 20-359): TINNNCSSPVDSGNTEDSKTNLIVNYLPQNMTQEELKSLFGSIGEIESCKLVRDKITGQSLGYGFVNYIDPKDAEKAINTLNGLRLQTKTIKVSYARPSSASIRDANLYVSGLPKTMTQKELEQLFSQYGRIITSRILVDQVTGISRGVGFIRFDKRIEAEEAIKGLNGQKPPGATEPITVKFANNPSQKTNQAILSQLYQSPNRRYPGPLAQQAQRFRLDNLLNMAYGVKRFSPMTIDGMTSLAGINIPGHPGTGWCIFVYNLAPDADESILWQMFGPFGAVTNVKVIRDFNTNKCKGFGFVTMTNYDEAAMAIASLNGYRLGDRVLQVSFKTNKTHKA

CPEB2 = molecular target: T5, CPEB2 (Homo sapiens, UniProt Q7Z5Q1)
T5 sequence: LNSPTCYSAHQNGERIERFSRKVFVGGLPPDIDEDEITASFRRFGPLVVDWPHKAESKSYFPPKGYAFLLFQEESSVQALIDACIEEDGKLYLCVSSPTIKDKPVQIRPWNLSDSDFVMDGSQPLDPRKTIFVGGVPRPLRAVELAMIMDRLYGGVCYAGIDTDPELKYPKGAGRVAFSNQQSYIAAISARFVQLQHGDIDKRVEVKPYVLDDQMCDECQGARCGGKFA

hnRNP-C1/C2 = hnRNP-C1/C2 (Homo sapiens, UniProt P07910)
Sequence of hnRNP-C1/C2 (P07910 1-110): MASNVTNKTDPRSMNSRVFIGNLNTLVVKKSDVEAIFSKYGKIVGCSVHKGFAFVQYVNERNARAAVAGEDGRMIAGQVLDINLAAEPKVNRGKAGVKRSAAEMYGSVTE

CELF6(3) = CELF6(3) (Homo sapiens, UniProt Q96J87)
Sequence of CELF6(3) (Q96J87 372-481): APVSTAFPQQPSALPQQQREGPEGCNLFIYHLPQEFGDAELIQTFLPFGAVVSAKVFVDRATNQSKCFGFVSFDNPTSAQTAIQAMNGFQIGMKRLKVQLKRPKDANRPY

Matrin-3 = molecular target: T6, Matrin-3 (Homo sapiens, UniProt P43243)
T6 sequence: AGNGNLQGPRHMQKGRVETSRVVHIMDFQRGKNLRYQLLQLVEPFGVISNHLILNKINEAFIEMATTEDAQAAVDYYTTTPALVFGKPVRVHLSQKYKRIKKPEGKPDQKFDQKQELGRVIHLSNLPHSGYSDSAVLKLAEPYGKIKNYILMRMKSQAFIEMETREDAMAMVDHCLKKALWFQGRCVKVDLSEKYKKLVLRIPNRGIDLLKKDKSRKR

ZCRB1 = ZCRB1 (Homo sapiens, UniProt Q8TBF4)
Sequence of ZCRB1 (Q8TBF4 1-110): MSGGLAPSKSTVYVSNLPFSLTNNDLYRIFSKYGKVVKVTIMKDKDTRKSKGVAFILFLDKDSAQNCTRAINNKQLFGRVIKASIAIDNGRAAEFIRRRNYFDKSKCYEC

Acinus(1) = molecular target: T7, Acinus(1) (Homo sapiens, UniProt Q9UKV3)
T7 sequence: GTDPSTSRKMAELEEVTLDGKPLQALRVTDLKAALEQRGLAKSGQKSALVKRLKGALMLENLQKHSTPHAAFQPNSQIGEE

CELF4(3) = CELF4(3) (Homo sapiens, UniProt Q9BZC1)
Sequence of CELF4(3) (Q9BZC1 380-486): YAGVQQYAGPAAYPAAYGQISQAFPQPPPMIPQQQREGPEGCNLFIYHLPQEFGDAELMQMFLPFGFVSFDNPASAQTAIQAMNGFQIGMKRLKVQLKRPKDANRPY

PABP3 = PABP3 (Homo sapiens, UniProt Q9H361)
Sequence of PABP3 (Q9H361 1-390): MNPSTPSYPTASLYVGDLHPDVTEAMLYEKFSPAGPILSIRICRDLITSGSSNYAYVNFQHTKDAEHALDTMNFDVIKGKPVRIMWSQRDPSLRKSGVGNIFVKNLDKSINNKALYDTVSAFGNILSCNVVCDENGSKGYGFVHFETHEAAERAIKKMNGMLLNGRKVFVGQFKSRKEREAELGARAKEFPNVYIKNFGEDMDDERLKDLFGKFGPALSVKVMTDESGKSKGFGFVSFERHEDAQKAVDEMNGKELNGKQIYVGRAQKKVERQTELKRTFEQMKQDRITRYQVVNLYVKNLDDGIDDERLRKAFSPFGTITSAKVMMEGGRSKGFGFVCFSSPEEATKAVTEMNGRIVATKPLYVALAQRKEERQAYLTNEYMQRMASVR

HNRPLL = molecular target: T8, HNRPLL (Homo sapiens, UniProt Q8WVV9)
T8 sequence: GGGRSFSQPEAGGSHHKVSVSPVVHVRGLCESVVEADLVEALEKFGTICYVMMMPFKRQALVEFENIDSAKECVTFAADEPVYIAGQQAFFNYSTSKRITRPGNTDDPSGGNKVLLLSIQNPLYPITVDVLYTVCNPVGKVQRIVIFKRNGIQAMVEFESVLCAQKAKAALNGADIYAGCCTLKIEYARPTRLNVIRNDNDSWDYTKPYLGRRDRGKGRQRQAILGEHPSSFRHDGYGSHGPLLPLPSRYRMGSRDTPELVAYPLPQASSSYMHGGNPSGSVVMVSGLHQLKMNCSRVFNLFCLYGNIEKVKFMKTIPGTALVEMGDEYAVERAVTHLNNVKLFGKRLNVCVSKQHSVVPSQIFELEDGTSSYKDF

Sequence of CELF2(1-2) (O95319 19-241): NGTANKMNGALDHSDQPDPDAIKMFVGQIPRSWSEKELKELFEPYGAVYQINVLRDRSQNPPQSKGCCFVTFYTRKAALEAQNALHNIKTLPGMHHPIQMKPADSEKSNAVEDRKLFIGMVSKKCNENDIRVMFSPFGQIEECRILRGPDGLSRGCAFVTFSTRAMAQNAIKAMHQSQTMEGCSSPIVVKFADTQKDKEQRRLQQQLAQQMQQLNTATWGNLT
Sequence of CELF4(1-2) (Q9BZC1 31-250): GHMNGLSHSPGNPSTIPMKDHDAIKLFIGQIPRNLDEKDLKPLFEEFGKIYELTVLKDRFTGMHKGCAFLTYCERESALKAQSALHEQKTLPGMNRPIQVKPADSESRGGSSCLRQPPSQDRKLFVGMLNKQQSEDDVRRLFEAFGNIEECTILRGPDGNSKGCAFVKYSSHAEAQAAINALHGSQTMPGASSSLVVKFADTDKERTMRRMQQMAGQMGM

Sequence | binding signal (CELF2(1-2)) [fluorescence intensity] | binding signal (CELF4(1-2)) [fluorescence intensity] | binding signal (BOLL) [fluorescence intensity] | binding signal (CELF1(1-2)) [fluorescence intensity] | binding signal (CELF2(3)) [fluorescence intensity] | binding signal (CELF1(3)) [fluorescence intensity] | binding signal (A2BP1) [fluorescence intensity] | binding signal (G3BP-2) [fluorescence intensity] | binding signal (hnRNP-A2/B1) [fluorescence intensity] | binding signal (DAZAP1) [fluorescence intensity] | binding signal (ELAVL2) [fluorescence intensity] | binding signal (CPEB2) [fluorescence intensity] | binding signal (hnRNP-C1/C2) [fluorescence intensity] | binding signal (CELF6(3)) [fluorescence intensity] | binding signal (Matrin-3) [fluorescence intensity] | binding signal (ZCRB1) [fluorescence intensity] | binding signal (Acinus(1)) [fluorescence intensity] | binding signal (CELF4(3)) [fluorescence intensity] | binding signal (PABP3) [fluorescence intensity] | binding signal (HNRPLL) [fluorescence intensity]
UAGCUUAUCAGACUGAUGUUGA | 21.3 ± 6.6 | 20.5 ± 0.276 | 567 ± 57.8 | 45.6 ± 13.3 | 1040 ± 177 | 1160 ± 14.2 | 2210 ± 93.6 | 330 ± 22.3 | 255 ± 27.4 | 717 ± 152 | 653 ± 28.8 | 118 ± 118 | 162 ± 10.4 | 42.1 ± 8.05 | 38.7 ± 15.4 | 189 ± 14.5 |  |  |  | 
AGAGGUAGUAGGUUGCAUAGUU | 63.2 ± 10.6 | 73.4 ± 2.28 | 995 ± 54.2 | 20.1 ± 13.8 | 2420 ± 70.3 | 2720 ± 64 | 4220 ± 134 | 942 ± 20.8 | 3610 ± 47.7 | 3900 ± 300 | 1660 ± 45 | 65.7 ± 16.8 | 406 ± 24 | 608 ± 73.6 | 201 ± 2.89 | 1460 ± 22.6 | 144 ± 9.49 | 28.9 ± 2.98 | 119 ± 10.5 | 123 ± 7.11
CAGUGCAAUGAUGAAAGGGCAU | 48.3 ± 1.66 | 68.5 ± 5.81 | 433.1 ± 0.594 | 29.4 ± 2.27 | 1010 ± 110 | 1043.4 ± 0.00707 | 3922 ± 30.6 | 1910 ± 49.7 | 2236 ± 9.55 | 1540 ± 260 | 965 ± 66.1 | 35.7 ± 11 | 146 ± 4.99 | 151 ± 17.8 | 116 ± 6.43 | 824 ± 79.4 | 130 ± 7.88 | 22.5 ± 0.509 | 60.5 ± 8.1 | 68.7 ± 5.11
UGAGGUAGUAGGUUGUAUAGUU | 29.8 ± 2.19 | 30.5 ± 1.88 | 175 ± 17.3 |  | 2178 ± 19.2 | 2270 ± 106 | 1110 ± 13.1 | 117 ± 15.5 | 1499 ± 4.81 | 1600 ± 139 | 608.35 ± 0.587 | 42.8 ± 2.43 | 244.2 ± 0.382 | 282 ± 110 | 69.3 ± 9.98 | 602 ± 7.03 | 37 ± 6.58 |  | 31.2 ± 7.62 | 
UGAGGUAGUAGGUUGUAUGGUU | 79.94 ± 0.219 | 96 ± 8.15 | 423 ± 34.1 | 24.5 ± 18.4 | 2750 ± 76 | 2750 ± 97.5 | 2938 ± 25.1 | 697 ± 11.7 | 2642 ± 18.6 | 2980 ± 146 | 1210 ± 62.5 | 66.6 ± 14.3 | 636.15 ± 0.594 | 628 ± 29.6 | 251.8 ± 1.32 | 1150 ± 9.06 | 162 ± 13.3 | 24.3 ± 1.9 | 211 ± 6.4 | 97.4 ± 6.78
UGAGGUAGUAGGUUGUGUGGUU | 156 ± 18.9 | 241 ± 6.35 | 986 ± 65.6 | 32.2 ± 23.1 | 2850 ± 134 | 2820 ± 118 | 3130 ± 57 | 967 ± 16.3 | 2240 ± 7.74 | 2560 ± 130 | 1370 ± 72.6 | 108 ± 11.6 | 742.6 ± 1.1 | 653 ± 52 | 496.54 ± 0.269 | 1440 ± 63.3 | 330 ± 24.8 | 33.3 ± 4.99 | 334 ± 26 | 120 ± 20.3
